Assay results from PubChem BioAssay (NCI).
Compounds without any hit were thinned out: in the full panel of roughly 83,000, 20% have a hit.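 Plates (96-well) were seeded with cells, treated with compound at one concentration, and incubated for 48 hours before percent growth was determined.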 A number with no mark means an inactive call. The source made the active and inactive calls. Rule for the calls: active = growth percent below 10; inactive = the rest.

What was measured:
Assay in all cases: NCI-60 one-dose screen, 48 h (100 = growth as untreated, 0 = no growth, -100 = all killed)
SK-MEL-2 melanoma = settings: 10 µM unless noted
EKVX NSCLC = settings: 10 µM unless noted
SN12C renal = settings: 10 µM unless noted
UO-31 renal = settings: 10 µM unless noted
TK-10 renal = settings: 10 µM unless noted
ACHN renal = settings: 10 µM unless noted
A498 renal = settings: 10 µM unless noted
CCRF-CEM leukemia = settings: 10 µM unless noted
MOLT-4 leukemia = settings: 10 µM unless noted
CAKI-1 renal = settings: 10 µM

SMILES | growth (SK-MEL-2 melanoma) | growth (EKVX NSCLC) | growth (SN12C renal) | growth (UO-31 renal) | growth (TK-10 renal) | growth (ACHN renal) | growth (A498 renal) | growth (CCRF-CEM leukemia) | growth (MOLT-4 leukemia) | growth (CAKI-1 renal)
COc1cc(-c2nc3sc(C)cn3c2/C=C2\C(=O)Nc3ccccc32)c(Br)c(OC)c1OC | 74.3% | 31.5% | 90.9% | 24.8% | 56.5% | 57% | 22.6% | 34.7% | 39.9% | –
FC(F)(F)c1cn(CC2CNC2)c2ncnc(Cl)c12 | 103% | 109% | 102% | 102% | 104% | 104% | 112% | 86.7% | 89.9% | –
CCN(CC)CC(=O)Nc1c(C)cccc1C | 104% | 85.2% | 98.8% | 83.2% | 116% | – | 102% | 103% | 104% | 94.3%
c1ccc(OCC[P+](c2ccccc2)(c2ccccc2)c2ccccc2)cc1 | -16.2% (active) | 26.3% | 29.8% | 63.5% | 40.2% | 60.5% | 74.2% | – | 34.8% | –
Nc1nc(Cl)c2c(C(F)(F)F)cn(CC3CCNCC3)c2n1 | 87.9% | 88.8% | 85.7% | 91.6% | 91.5% | 104% | 107% | 51.9% | 45.8% | –
CCCOC(=O)c1ccc([N+](=O)[O-])o1 | 102% | 112% | 103% | 96.2% | 104% | 105% | – | 97.4% | – | –
CCOC(=O)NNc1nncc2ccccc12 | 119% | 78.3% | 97% | 90.4% | 106% | – | 96% | 109% | 94% | 84.1%
Cc1ccc(N(CC2=NCCN2)c2cccc(O)c2)cc1 | 107% | 90.2% | 94.6% | 79.7% | 102% | – | 93.8% | 98.5% | 97.7% | 90%
CC(C)NCC(O)COc1ccc(CC(N)=O)cc1 (stereo unspecified) | 105% | 101% | 104% | 83.5% | 105% | – | 92.9% | 100% | 107% | 94.1%
Nc1ccc(S(=O)(=O)Nc2ccnn2-c2ccccc2)cc1 | 115% | 93.8% | 99.7% | 82.4% | 117% | – | 107% | 107% | 98.1% | 92.7%
COc1cc2c(cc1OCCCCC(=O)Nc1ccc(-c3nc4ccccc4s3)cc1)N=C[C@@H]1CCCN1C2=O | -2.21% (active) | 2.66% (active) | 15.3% | -31.6% (active) | -0.417% (active) | 1.84% (active) | -79.3% (active) | – | -31.7% (active) | –
COc1cccc(C2CC(c3cc(OC)c(OC)c(OC)c3)=NN2)c1 (stereo unspecified) | 94% | 117% | 91.8% | 94.9% | 106% | 94.3% | 82.2% | – | 81.2% | –
CC1CCc2cc(F)cc3c(=O)c(C(=O)O)cn1c23 (stereo unspecified) | 125% | 91.4% | 98.2% | 78.5% | 103% | – | 88.1% | 109% | – | 81%
S=C=NP1(N=C=S)=NP(N=C=S)(N=C=S)=NP(N=C=S)(N=C=S)=NP(N=C=S)(N=C=S)=N1 (stereo unspecified) | 95.8% | 95% | 102% | 77.3% | 110% | – | 118% | 105% | – | –
CC(=O)CC/C=C(\C)[C@H](O)[C@H](C)C(=O)O[C@H]1C[C@H](C)C=C2C=C[C@@]3(C)O[C@@H](O)CC(=O)[C@]3(C)[C@H]21 | -59.7% (active) | -28.8% (active) | -11.5% (active) | -28.6% (active) | -27.4% (active) | – | -66.2% (active) | 4.28% (active) | -7.91% (active) | –
